Screens: PubChem BioAssay, National Center for Advancing Translational Sciences (NCATS)
An excerpt weighted towards active compounds, which were near 7.3% of everything screened.
Rab9 promoter act: Rab9 promoter activation. Huh7 Rab9 promoter-luciferase reporter, luminescence, 24 h. Potency, µM (doses to about 9.22 µM), for the others: at the highest dose activation, negative = inhibition, usual class: activators. 2.8% of 320,000 active; further: % of control where 0% means no effect; nearly all actives have a fitted effect of over 60% in size
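Luciferase signal after 10 min detection reagent at ambient indicates Rab9 promoter upregulation; stably transfected Huh7 cells were treated 24 h with compound in DMSO at 37 °C, 5% CO2.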
SMN2 splice up: increases expression of the SMN2 splice variant. HEK293 SMN2-luciferase splicing reporter, luminescence, 30-36 h. Potency, µM (titrated, usually from 46.1 µM), without a hit: top-dose activity change, positive = activation, actives largely listed as activators. 2.8% of 210,000 active; further: % of control where 0% means no effect; nearly all actives have a fitted effect of over 55% in size
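HEK293 cells carry an SMN2 minigene-luciferase reporter in which exon 7 inclusion puts luciferase in frame. Cells were seeded at 2000 cells/well, attached for 10-12 hours, then exposed to compounds for 30-36 hours at 37C before ONE-Glo luminescence.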
NPC1 promoter act: NPC1 promoter activation. Huh7 NPC1 promoter luciferase reporter, 24 h. Potency, µM (doses to about 9.22 µM), for the others: at the highest dose activation, actives largely listed as activators. 2.4% of 320,000 active; further: % of control where 0% means no effect; nearly all actives have a fitted effect of over 60% in size
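Cells: Huh7 expressing luciferase under the NPC1 promoter, 1500/well. Seeded 2 h, compound added, incubated 24 h at 37 °C. Luciferase reagent, 10 min ambient, then luminescence.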
p53 reactivation: restores transcriptional activity of mutant p53; 0.063% of 320,000 active; H1299 p53-A138V BP100-luciferase reporter, luminescence, 24 h; Potency, µM (doses to about 92.2 µM), inactives show top-dose activity change, positive = activation, hits mostly activators; AID 504706; further: % of control where 0% means no effect; nearly all actives have a fitted effect of over 45% in size
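H1299 (p53-null), stable ts p53-A138V + BP100-Luc; 1000 cells/well, Opti-MEM/10% FBS; cpd 4 pt, 1:5; 24 h, 37 deg C, 5% CO2; detection reagent 10 min RT; luminescence.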
FLuc modulator: counter-screen for miR-21 project: firefly luciferase inhibitors or activators; P08659; purified FLuc, Km substrates, luminescence inhibition; Potency, µM (top dose mostly 57.5 µM), for inactives: at the highest dose activity change, negative = inhibition, usual class: inhibitors; 6.9% of 360,000 active; AID 588342;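 further: plate controls were vehicle for no effect and reference inhibitor for full effect; nearly all actives have a fitted effect of over 55% in size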
Target sequence (P08659 whole entry, looked up): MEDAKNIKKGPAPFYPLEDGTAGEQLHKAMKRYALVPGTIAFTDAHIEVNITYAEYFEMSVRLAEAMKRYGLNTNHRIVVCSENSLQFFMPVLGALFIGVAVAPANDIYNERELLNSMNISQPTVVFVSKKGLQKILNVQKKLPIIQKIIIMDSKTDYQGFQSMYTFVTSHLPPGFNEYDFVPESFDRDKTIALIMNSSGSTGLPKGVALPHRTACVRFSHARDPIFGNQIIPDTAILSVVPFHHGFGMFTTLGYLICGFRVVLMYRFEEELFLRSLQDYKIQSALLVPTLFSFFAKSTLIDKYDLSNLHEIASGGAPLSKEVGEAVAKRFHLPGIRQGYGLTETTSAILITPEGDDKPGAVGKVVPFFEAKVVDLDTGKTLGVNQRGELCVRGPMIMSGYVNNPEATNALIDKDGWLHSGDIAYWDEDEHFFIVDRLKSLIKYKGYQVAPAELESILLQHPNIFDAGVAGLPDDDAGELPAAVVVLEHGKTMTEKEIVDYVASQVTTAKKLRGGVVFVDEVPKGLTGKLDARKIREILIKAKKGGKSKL
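Biochemical qHTS of compounds, final roughly 60 µM downward over six points, against 10 nM purified firefly luciferase using Km concentrations of substrates (10 uM D-luciferin, 10 uM ATP) in Tris acetate pH 7.5 buffer; luminescence output.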
ELG1 genotoxic: inducers of genotoxicity in HEK293T ELG1-luciferase cells | 1.3% of 330,000 active | Potency, µM (top dose mostly 46 µM), without a hit: at the highest dose activity change, positive = activation, most hits filed as activators | HEK293T ELG1-luciferase reporter, luminescence, 16 h; further: % of control where 0% means no effect; nearly all actives have a fitted effect of over 60% in size
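Cells (2,000/well) expressing the ELG1-luciferase fusion are dosed by pin tool and kept 16 hr at 37 °C, 5% CO2. Signal comes from ONE-Glo luciferase reagent after 30 min at room temperature.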
* = called active by the depositor; ? = inconclusive; . = not tested or not shown; [ ] = dose if it differs, or a comment. The call rests on the fitted dose curve; in most records, active means well fitted curve in the direction sought with a large enough effect; inconclusive means small, poorly fitted or top-dose-only effect, or another doubt; inactive means no such curve, though single readings can be large; an effect the other way counts as inactive or inconclusive. Potency means the concentration at half of the fitted maximal effect.

SMILES	Rab9 promoter act	SMN2 splice up	NPC1 promoter act	p53 reactivation	FLuc modulator	ELG1 genotoxic
COc1ccc(NC(=O)C2=C(C)Nc3nc(CCCO)nn3C2c2ccc(O)cc2)cc1 (configuration not stated)	.	.	.	.	-4%	.
O=C(CSc1nccn1-c1cccc(Cl)c1)Nc1ccc2c(c1)OCO2	.	.	.	.	-4%	.
CCc1nn2c(=O)cc(COC(=O)c3cccc(NC(=O)c4ccccc4C)c3)nc2s1	.	.	.	.	0%	.
CCCNC(=O)c1oc2ccc3c(c2c1C)C(=O)CC(C)(C)O3	1.8µM*	13µM*	1.8µM*	?	2.4µM*	?
O=C(N/N=C/c1cccc(OC2CSC2)c1)c1ccccc1O	11%	9%	10%	5%	6.7µM*	2%
Cc1cc(C)n2nc(N)c(N=Nc3ccc4c(c3)OCO4)c2n1	0%	-6%	-3%	12%	-2%	4%
COc1ccc(NC(=O)c2ccccc2)cc1	1.8µM*	.	3.5µM*	.	?	?
COc1ccc(OC)c(Cc2nnc(CCC(=O)N3CCCCC3c3nccs3)o2)c1 (configuration not stated)	3.5µM*	.	?	8%	24µM*	?
CCOC(=O)Cn1c(=O)n(C2CCCCC2)c2nc(-c3ccc(OCC)cc3)nc(C(N)=O)c21	.	.	.	.	-3%	.
CCC(=O)NCCc1nc2cc(NC(=O)c3ccccc3OC)ccc2n1C	29%	.	23%	?	21µM*	?
Cc1ccc(C(=O)NCC(c2ccc3c(c2)OCO3)N2CCN(c3ccc(F)cc3)CC2)cc1 (configuration not stated)	.	.	.	.	-3%	.
COc1ccc(N2CC(NC(=O)c3c(F)cccc3Cl)CC2=O)cc1OC (configuration not stated)	.	.	.	.	2%	.
CCOC(=O)c1ccc(NC(=O)C(CC)Sc2nc3ncccc3o2)cc1 (configuration not stated)	.	.	.	.	-15%	.
C(=N\n1cnnc1)/c1ccc2ncccc2c1	4%	-7%	-6%	-3%	3%	0%
Cc1noc(NS(=O)(=O)c2ccc(N/C=C/C(=O)c3ccc4c(c3)OCO4)cc2)c1C	5%	5%	17%	5%	11µM*	12%
CCOC(=O)C(=O)Nc1cc(C)on1	1.6µM*	.	2.8µM*	7%	1.7µM*	?
Cc1ccc(C(=O)c2oc3ccccc3c2NC(=O)COc2ccccc2C)cc1	.	14%	.	.	4%	.
O=C(c1ccco1)N1CCC2(CCCN(Cc3ccccc3)C2)CC1	.	2%	.	.	.	.
CC(=O)c1cc(-c2ccccc2)n(CCC(=O)NCc2ccc(C)cc2)c1C	.	.	.	.	-3%	.
O=C(N/N=C/C=C/c1ccccc1)c1ccccc1Br	-2%	22%	4%	5%	?	-3%
Cc1ccc(NC(=O)CN2C(=O)CCc3ccccc32)cc1C	.	.	.	.	24µM*	.
O=C(O)c1cc(N/N=C/c2ccc(OCc3ccccc3)cc2)ccc1Cl	0.56µM*	11µM*	2.5µM*	2%	6.7µM*	?
Clc1cccc(-n2ncc3c(NC4CCCCCC4)ncnc32)c1	.	.	.	.	6µM*	.
Cc1ccc(CNC(=O)CCCN2C(=O)CCn3nc(-c4cn(C)c5ccccc45)cc32)cc1	.	.	.	.	-3%	.
Cc1ccc(C)c(S(=O)(=O)c2cn(C)c3cc(N4CCCCC4C)c(F)cc3c2=O)c1 (configuration not stated)	.	.	.	.	1%	.
SMILES	Rab9 promoter act	SMN2 splice up	NPC1 promoter act	p53 reactivation	FLuc modulator	ELG1 genotoxic
COc1cc(SC)ccc1C(=O)Nc1ccccc1	28%	?	8%	?	6.7µM*	?
CCOc1ccc(NC(=O)CCc2ccc(C)o2)cc1	-3%	.	15%	23%	-18%	9%
CCOC(=O)c1cc2c(C)n(-c3ccc(OCC)cc3)c(C)c2cc(C(=O)OCC)c1=O	0%	6%	0%	?	-13%	1%
O=C(Nc1ccc2nc(C3CC3)n(Cc3ccccc3)c(=O)c2c1)C1CC1	2.5µM*	.	2.8µM*	11%	-9%	?
CC(Oc1ccccc1)C(=O)Nc1ccc(C(=O)OCc2cc(=O)n3nc(C4CC4)sc3n2)cc1 (configuration not stated)	.	.	.	.	-9%	.
O=C(OCc1nnc(-c2ccc(Br)cc2)o1)c1ccco1	0%	.	-3%	.	21µM*	1%
Cc1nc2ccccn2c1C(=O)N/N=C/c1ccc(CNC(=O)C(=O)Nc2ccccc2)o1	2%	?	-5%	1%	19µM*	3%
Cc1ccc(COc2ccc3c(c2)OCO3)cc1	4µM*	.	2.2µM*	?	1.2µM*	?
Cc1ccc(NC2CCCN(C(=O)c3cccc4nccnc34)C2)cc1C (configuration not stated)	-1%	.	-1%	22%	1%	4%
COc1ccc(NC(=O)c2cc3ccccc3cc2O)cc1	2.2µM*	.	2.2µM*	?	0.95µM*	?
CCOC(=O)c1cc2nc(-c3ccccc3)cc(C)n2n1	2%	.	-2%	.	5%	-2%
COc1cc(CNc2ncnc3c2[nH]c2ccc(C)cc23)cc(OC)c1	-8%	.	0%	-6%	27µM*	-11%
CCOC(=O)N1CCc2c(sc(NC(=O)c3ccc(Cl)s3)c2C(N)=O)C1	2%	-92%	-1%	-24%	11µM*	-10%
Cc1nn2c(=O)cc(COC(=O)c3cccc(NC(=O)c4ccc(C(C)(C)C)cc4)c3)nc2s1	.	.	.	.	0.54µM*	.
COc1ccc(C(=O)O/N=C2\CCS(=O)(=O)c3sccc32)cc1	-4%	.	-4%	4%	1.9µM*	4%
CC(=O)c1sc(N/N=C\c2cccc(Br)c2)nc1C	18%	?	-3%	?	11µM*	6%
COc1ccccc1OCCn1c(C(C)Oc2ccccc2)nc2ccccc21 (configuration not stated)	.	-28%	.	.	-17%	.
Cc1c(C(=O)Nc2nc3ccccc3[nH]2)oc2ccc(Br)cc12	?	.	28%	16%	7.6µM*	?
COc1cc(/C=N/NC(=O)c2sc(N)c(C#N)c2C)ccc1O	3%	11%	-3%	-3%	-19%	1%
NC(=O)c1cccc2c3c([nH]c12)CCCC3	-4%	-4%	14%	?	24µM*	8%
CCN(CC)S(=O)(=O)c1cccc(N=Nc2sc(N)nc2C)c1	-3%	.	-2%	-3%	-3%	3%
Cn1cc(Cl)c(C(=O)OCC(=O)Nc2cccc(Cl)c2)n1	-2%	.	-4%	-4%	2%	-2%
Cc1cc(N)c2cc(NC(=O)Nc3ccc4nc(C)cc(N)c4c3)ccc2n1	.	8%[9.22 µM]	.	.	.	.
O=C(CCCOc1ccc(Cl)cc1)NC1CCCCC1	-4%	.	-1%	-8%	3%	-4%
CCc1ccc(NC(=O)CN2C(=O)C(c3ccc(Cl)cc3)=NC23CCCCC3)cc1	.	-29%	.	.	-12%	.
CC1(C)NC(C)(C)/C(=C\c2cccs2)C(=O)C1=O	-4%	.	-1%	3%	4%	1%
Cc1cccc(C)c1NC(=O)Nc1ccc2c(c1)OCO2	-7%	-35%	3%	6%	4%	8%
